The campaign covered roughly 69,000 compounds. About 8,600 (12%) showed an effect of 50% or more. The sample as a whole holds a higher share of strong results than the screen did.
These compounds were tested on Plasmodium berghei (assay: Screen against P. berghei liver stage (PbLuc), transformed with Luciferase, at 10uM). Settings: tested at 10 uM.
Type: functional, HepG2

Structure (SMILES) | INHIBITION [%]
CCN(CC)S(=O)(=O)c1ccc(C(F)(F)F)cc1C#N | 27.6
OCC1(NCc2cccc(-n3cccn3)c2)CCOCC1 | 43.4
Cc1cc(N2CCN(CCO)CC2)nc(-c2ccncc2)n1 | 30
CN1CC(=O)N(c2cnn(C)c2)CC12CCN(Cc1ccccc1)C2 (stereo unspecified) | 21.8
CCCc1n[nH]c(C2CN(C(=O)c3cccc4[nH]ncc34)CCO2)n1 (stereo unspecified) | 33.3
Cc1csc2c(N3CCC(NCCc4ccnn4C)CC3)ncnc12 | 53.6
CC(=O)Nc1cccc2c1ccn2CC(=O)Nc1ncc[nH]1 | 25.8
CN(Cc1c[nH]nc1-c1ccc(F)cc1F)Cc1nccn1C | 52.2
CCC(=O)N1CCC2(CC1)c1nc[nH]c1CCN2S(C)(=O)=O | 1.81
COc1ccc2c(c1)nc1n2[C@@H](CNC(=O)c2ccccn2)COC1 | 7.53
CCSc1cccc(NCc2cccnc2)c1 | 85.2
c1ccc(-c2nc(CNCC3CCCN3c3cccnn3)co2)cc1 (stereo unspecified) | -17.7
O=C(c1ccccn1)N1CCn2cnc(COCC3CC3)c2C1 | 19.7
Cn1cc(CC2CC(=O)N(Cc3ccc(Cl)cc3)C2=O)cn1 (stereo unspecified) | 8.12
c1cnn(CCCO[C@@H]2CC[C@H]3[C@H]2OCCN3CC2CCOCC2)c1 | 26.3
CCC(=O)N1CCC(Cc2ccccc2-c2ccncc2)(C(N)=O)C1 (stereo unspecified) | 7.52
CN(Cc1ccncc1)C(=O)NCc1nnc2n1CCCCC2 | -4.94
CC(=O)N1CCCC2(C1)CN(c1ncc(C)cn1)CCO2 (stereo unspecified) | -5.63

Structure (SMILES) | INHIBITION [%]
Cc1nnsc1C(=O)NCc1nn(C)c2c1COCC2 | -2.09
CCC(CC)NC(=O)c1nc2n(n1)-c1ccccc1S(=O)(=O)N2 | -9.07
Cc1cccc(C(C(=O)N(C)Cc2ccon2)N(C)C)c1 (stereo unspecified) | 25.9
O=C(CCN1CCCC(CO)(CC2CC2)C1)NC1CCCCC1 (stereo unspecified) | 34.5
CC(NC(=O)NCCCN(C)S(C)(=O)=O)c1cccc(Cl)c1 (stereo unspecified) | -15.8
O=C(NC[C@]1(O)CN(Cc2ccccc2F)C[C@H]1O)c1cscn1 | 14.5
Cc1ncsc1-c1ccn(CC(=O)Nc2cnn(C)n2)n1 | 85.7
Cc1ncc(S(=O)(=O)N(CC(C)C)c2cccc(O)c2)s1 | 61
Cc1cc(=O)n2ncnc2n1CC(O)c1ccccc1F (stereo unspecified) | 33
CCC1CN(Cc2cccc(C(=O)N(C)C)c2)CCN1CCOC (stereo unspecified) | -34
CN(CC(=O)Nc1ccccc1C(=O)NC1CC1)Cc1ccccc1Cl | 8.08
CC(C)CNC(=O)C1=NOC2(CCN(Cc3cccc(C#N)c3)C2)C1 (stereo unspecified) | 20.6
Cc1cc(C(=O)NCC(C)C)nn1C | 37.9
CCc1ccccc1OCCN1CCC(NS(C)(=O)=O)CC1 | 43.1
COc1cccc(N2CCN(CC(O)c3cc(C)sc3C)CC2)c1 (stereo unspecified) | 63.1
Cc1c[nH]c(CN2CCCn3nc(CNS(C)(=O)=O)cc3C2)n1 | 66.6
CCN(Cc1cnn(C)c1)C[C@H]1CC[C@@H](Cc2cccc(CN)c2)O1 | 15.1
CC1CCCCN1C(=O)c1ccn(COc2ccc(F)cc2)n1 (stereo unspecified) | -3.11

Source: ChEMBL document CHEMBL4513216, “Probing the Open Global Health Chemical Diversity Library for Multistage-Active Starting Points for Next-Generation Antimalarials” (ACS Infect Dis, 2020)
